# Laboratory results as given in PubChem BioAssay.
# Calls of active or inactive are those of the source. Unless noted, how the calls were made is not given here.
# Columns and labels:
# [1] = test system: XIP peptide (Xip251-270) binding; test: XIP fragment 251-270 binding compounds – biochemical, small-molecule microarray, fluorescence 635/667 nm, 0.1 µg/mL protein, primary screen (AID 1182); settings: fluorescent protein binding, 635 nm, higher = more signal, called active from +8 up or from −8 down
# [2] = test system: XIP peptide (Xip251-270); test: compounds binding XIP fragment 251-270 – biochemical, small-molecule microarray, fluorescence 635/667 nm, 0.5 µg/mL protein, primary screen (AID 1183); settings: fluorescence 635 nm, higher = more signal
# [3] = blood-stage malaria parasite viability loss – strain 3D7, DAPI fluorescence, 100 nL, primary screen (AID 1184);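 further: parasites grown inside human red blood cells in medium with human serum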; settings: P. falciparum 3D7 growth, 3 d, higher = more signal
# [4] = target: Homeobox protein Hox-A13 (Mus musculus) (UniProt Q62424); test: disruptors of Hoxa13 oligonucleotide interaction – biochemical, fluorescence polarization, labeled oligonucleotide, primary screen (AID 1185); settings: Hoxa13:DNA binding, 15 min, higher = more signal, called active from +8 up or from −8 down
# [5] = blockers of DNA damage checkpoint Chk1 activation – imaging, HeLa, hydroxyurea, phospho-Chk1 antibody, percent positive cells, primary screen (AID 1186); settings: hydroxyurea-induced phospho-Chk1 immunofluorescence imaging, higher = more signal
# [6] = blockers of DNA damage checkpoint Chk1 activation – imaging, HeLa, hydroxyurea, phospho-Chk1 nuclear intensity, primary screen (AID 1187); settings: hydroxyurea-induced phospho-Chk1 immunofluorescence imaging, higher = more signal
# Homeobox protein Hox-A13 (Mus musculus), sequence (Q62424 whole entry, looked up): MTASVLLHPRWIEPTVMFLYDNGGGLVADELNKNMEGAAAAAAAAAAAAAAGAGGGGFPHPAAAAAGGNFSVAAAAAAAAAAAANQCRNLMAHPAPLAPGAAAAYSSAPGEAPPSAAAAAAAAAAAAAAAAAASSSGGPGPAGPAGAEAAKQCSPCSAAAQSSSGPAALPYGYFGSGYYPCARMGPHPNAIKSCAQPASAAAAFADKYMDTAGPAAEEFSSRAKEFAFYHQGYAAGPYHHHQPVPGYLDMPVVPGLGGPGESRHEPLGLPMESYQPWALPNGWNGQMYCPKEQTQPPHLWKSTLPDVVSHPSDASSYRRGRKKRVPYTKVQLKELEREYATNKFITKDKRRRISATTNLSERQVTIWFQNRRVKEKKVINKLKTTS
SMILES,composite z-score [1],composite z-score [2],z-score [3],z-score [4],z-score [5],z-score [6]
CC(C)CNC(=O)[C@@H]1c2ccccc2C(=O)N(C2CCCCC2)[C@H]1c1ccc(CO)cc1,0.737 (inactive),0.652,-0.68,-2.05 (inactive),-0.411 (inactive),-0.339 (inactive)
CO[C@H]1O[C@H](CO)[C@@H](OC(=O)Nc2cccc(F)c2)[C@H](OC(=O)Nc2ccccc2-c2ccccc2)[C@H]1OC(=O)Nc1ccccc1-c1ccccc1,0.184 (inactive),0.857,-1.7,-4.36 (inactive),-0.788 (inactive),-1.36 (inactive)
CN1C(=O)C2C=CC(C(O)c3ccc(F)cc3)N(NC(=O)OC(C)(C)C)C2C1=O (stereo unspecified),-0.0758 (inactive),0.258,-0.383,-2.11 (inactive),0.058 (inactive),-0.173 (inactive)
O=C1[C@@H]2[C@@H](CC(COc3ccccc3)=C3[C@@H](CCc4ccccc4)OB(O)C[C@@H]32)C(=O)N1Cc1ccccc1,0.318 (inactive),0.387,1.31,-5.54 (inactive),-0.242 (inactive),-0.22 (inactive)
O=C1N[C@@H](Cc2ccccc2)C(=O)N2[C@@H]1C[C@@H](C(=O)O)[C@H]2c1ccc(O)cc1,0.24 (inactive),0.649,-0.394,-2.41 (inactive),-0.0256 (inactive),0.0853 (inactive)
C[C@@]12COC[C@]13C=C(Br)[C@H](C2)[C@@]1(CO1)C3=O,0.0387 (inactive),-0.192,1.88,-0.703 (inactive),-0.0927 (inactive),0.12 (inactive)
CCCNC(=O)[C@@]1(Sc2ccc(C)cc2)CC(=O)N(C(C)C)[C@@H]1c1ccc(CO)cc1I,1.51 (inactive),-0.964,-0.221,-3.48 (inactive),0.366 (inactive),0.197 (inactive)
CC(C)C[C@@H]1NC(=O)[C@H]2C[C@@H](C(=O)NCCCCCN)[C@@H](c3cccc(OCCO)c3)N2C1=O,1.35 (inactive),0.853,0.304,-3.68 (inactive),-0.242 (inactive),0.0992 (inactive)
C=C(COC)C(=O)CC[C@H](OC(=O)c1cccnc1)c1ccc(CO)o1,0.0246 (inactive),0.193,0.535,-4.81 (inactive),0.169 (inactive),-0.143 (inactive)
COc1cc(NN2C(C(O)c3ccc(I)cc3)C=CC3C(=O)N(c4ccccc4)C(=O)C32)cc(OC)c1OC (stereo unspecified),0.204 (inactive),0.816,-0.908,-4.54 (inactive),0.505 (inactive),0.241 (inactive)
COC(=O)[C@@]1(Cc2ccc(F)cc2)[C@H]2c3cc(C(=O)N(C)C)n(Cc4ccc(O)c(OC)c4)c3C[C@H]2CN1C(=O)c1ccccc1,0.0137 (inactive),0.744,-1.76,-6.34 (inactive),-0.156 (inactive),-0.131 (inactive)
COCCOC(=O)N1C(=O)[C@@]2(c3cc(C#Cc4ccc(OC)cc4)ccc31)[C@H](C(=O)NC[C@H](O)c1ccccc1)[C@H]1C(=O)O[C@H](c3ccccc3)[C@H](c3ccccc3)N1[C@@H]2c1ccc(OCCO)cc1,0.271 (inactive),0.591,-2.17,1.56 (inactive),0.0092 (inactive),0.117 (inactive)
COc1ccc(C(O)C2C=CC3C(=O)N(c4ccccc4)C(=O)C3N2Nc2ccccc2F)cc1 (stereo unspecified),1.11 (inactive),0.857,0.571,-3.05 (inactive),-0.296 (inactive),-0.741 (inactive)
COc1ccc(NC(=O)O[C@H]2[C@@H]3OC(=O)[C@H](Cc4cccc(Br)c4)C/C=C/C[C@@H](Cc4cccc(Br)c4)C(=O)O[C@H]3[C@@H](OC)O[C@@H]2CO)cc1,1.25 (inactive),0.369,-1.6,-1.86 (inactive),0.0003 (inactive),0.0972 (inactive)
C=CCC(OC(C)=O)[C@@H]1[C@@H](N(Cc2ccc(-c3cccc(C(F)(F)F)c3)o2)C(=O)c2cccc3ccccc23)c2cc(OCCCO)ccc2N1C(=O)Cc1ccc(OC)cc1 (stereo partly specified),0.309 (inactive),0.456,-2.43,-1.92 (inactive),-0.48 (inactive),0.0284 (inactive)
COc1ccc(C#Cc2ccc3c(c2)[C@]2(C(=O)N3)[C@H](c3ccc(OCCO)cc3)N3[C@H](c4ccccc4)[C@H](c4ccccc4)OC(=O)[C@H]3[C@@H]2C(=O)N2CCc3cc(OC)c(OC)cc3C2)cc1,0.119 (inactive),0.659,-1.92,2.11 (inactive),-0.0018 (inactive),0.0006 (inactive)
O=C1OCC=C[C@H]2OC34C=CCN(c5ccc6ccccc6c5)C(=O)[C@H]3N(CCCCCO)C(=O)[C@@H]4[C@@H]12 (stereo partly specified),0.407 (inactive),0.351,-0.471,-4.6 (inactive),0.464 (inactive),0.0639 (inactive)
[N-]=[N+]=NCc1ccccc1[C@H]1OC(c2ccc(OCCCO)cc2)=N[C@@]1(CCS(=O)(=O)c1ccccc1)C(=O)NCc1ccccc1,-0.165 (inactive),0.68,-2.28,-0.495 (inactive),-0.189 (inactive),0.283 (inactive)
[N-]=[N+]=NCc1ccccc1C[C@@]1(C(=O)N2CCCCC2)N=C(c2ccc(OCCCO)cc2)O[C@@H]1c1ccccc1CN=[N+]=[N-],0.0378 (inactive),-0.0651,-2.55,0.301 (inactive),-0.382 (inactive),-0.903 (inactive)
COc1ccc([Si](C)(C)[C@@H]2[C@@H](CCn3cc([C@H](O)c4ccccc4)nn3)O[C@]3(C(=O)N(c4ccccc4)c4ccccc43)[C@H]2C)cc1,-0.17 (inactive),0.559,-1.73,-3.01 (inactive),-0.431 (inactive),-0.361 (inactive)
O=C1c2ccccc2[C@](Cc2ccccc2I)(C(=O)NC2CC2)[C@H](c2ccc(CO)cc2)N1Cc1ccccc1C(F)(F)F,0.135 (inactive),0.59,-1.89,-4.02 (inactive),-0.0771 (inactive),-0.189 (inactive)
